CYP2C19 activ: human CYP2C19 activators, primary screen, biochemical, luminescence | Cytochrome P450 2C19 (Homo sapiens), P33261 | recombinant CYP2C19, luciferin-H EGE luminescence; active compounds read high; 0 = fully inhibited enzyme, 1 = untreated enzyme | activation factor at 5 µM | 96,000 tested, under 10 active | AID 1025, 2008;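 active means activation factor of at least 2 at 5 µM in the primary screen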;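 further: 0 = wells with 2.5 mM tranylcypromine and 1 = vehicle-only wells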
CYP2C9 inhib: blockers of cytochrome P450 2C9 activity – biochemical, luminescence, ADME assay, primary screen. CYP2C9 Supersomes, luciferin-H conversion. P11712. AID 777, 2007. inhibition, % at 5 µM. 96,000 tested, 20% active;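 active means blocking of liver enzyme CYP2C9 beyond about 50% at 5 µM, limit read from the data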
Target sequence (P11712 whole entry, looked up): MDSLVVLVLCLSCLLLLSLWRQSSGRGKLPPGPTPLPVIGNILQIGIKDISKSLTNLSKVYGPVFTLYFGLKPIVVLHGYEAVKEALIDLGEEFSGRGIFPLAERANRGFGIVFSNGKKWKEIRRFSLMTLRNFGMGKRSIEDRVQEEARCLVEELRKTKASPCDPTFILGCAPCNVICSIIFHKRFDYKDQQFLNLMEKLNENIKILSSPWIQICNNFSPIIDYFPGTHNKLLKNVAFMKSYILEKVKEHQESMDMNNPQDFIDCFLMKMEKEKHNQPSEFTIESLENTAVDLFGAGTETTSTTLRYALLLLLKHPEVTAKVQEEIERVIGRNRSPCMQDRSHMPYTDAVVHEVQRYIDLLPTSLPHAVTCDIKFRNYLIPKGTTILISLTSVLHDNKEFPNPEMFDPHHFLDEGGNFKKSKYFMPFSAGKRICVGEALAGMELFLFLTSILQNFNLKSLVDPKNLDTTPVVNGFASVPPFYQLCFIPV
CYP2C9 activ: human CYP2C9 activators, primary screen, biochemical, luminescence | Cytochrome P450 2C9 (Homo sapiens), P11712 | recombinant CYP2C9, luciferin-H conversion; active compounds read high; factor 1 = untreated enzyme, 0 = blocked | activation factor at 5 µM | 96,000 tested, 1.4% active;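 active means activation factor of 2 or more for CYP2C9 at a 5 µM dose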;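 further: 0 = sulfaphenazole-blocked wells and 1 = vehicle-only wells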
CYP2C19 inh: blockers of cytochrome P450 2C19 activity – biochemical, luminescence, ADME assay, primary screen. 96,000 tested, 21% active. AID 778, 2007. inhibition, % at 5 µM. CYP2C19 Supersomes, luciferin-H EGE luminescence, 30 min. P33261;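 active means CYP2C19 inhibition above a set limit at 5 µM in the primary screen, cut at about 50% in these data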;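 further: plate controls were negative control wells for no effect and 2.5 mM tranylcypromine positive control for full effect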
PostGolgi ctrl: growth inhibition of yeast control strain, primary screen, counter-screen for post-Golgi transport modulator project; 98,000 tested, 5% active; efflux-deficient yeast background strain, growth absorbance A615, 16 h; inhibition, % at 10 µM; AID 738, 2007
PostGolgi yeast: phenotypic screen on post-Golgi transport, primary screen; inhibition, % at 10 µM; post-Golgi transport phenotypic cell assay; 98,000 tested, 0.9% active;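 further: yeast cells grown in 1536-well plates; yeast grown about 18 h at 30C before absorbance read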
* marks the source's active call; other numbers are inactive results. Sampled rows, rich in hits. Any-hit rate of the full collection: about 32%. Unless noted, no stated cut-off is given here; in the data, active means inhibition above about 30%; inactive means the rest.

What do the screens show for `COc1ccc(CC(=O)N2CCCc3ccccc32)cc1`?
CYP2C19 activ: 0.4; CYP2C9 inhib: 19.6; CYP2C9 activ: 0.8; CYP2C19 inh: 55.3*; PostGolgi ctrl: 4.0; PostGolgi yeast: 19.9

Results for Cc1ccccc1NC(=O)CN(C)S(=O)(=O)c1cccc2cccnc12 ?
CYP2C19 activ: 0.3; CYP2C9 inhib: 88.2*; CYP2C9 activ: 0.1; CYP2C19 inh: 71.9*; PostGolgi ctrl: 17.1; PostGolgi yeast: -9.4

Results for CNC(=O)COC(=O)c1cc(F)c(F)cc1Cl ?
CYP2C19 activ: 1; CYP2C9 inhib: 2.3; CYP2C9 activ: 1; CYP2C19 inh: 3.7; PostGolgi ctrl: 10.8; PostGolgi yeast: -3.1

What do the screens show for `Cc1cc(C)c(NC(=O)c2ccoc2C)c(C)c1`?
CYP2C19 activ: 0.9; CYP2C9 inhib: -5.6; CYP2C9 activ: 1.1; CYP2C19 inh: 9.2; PostGolgi ctrl: -8.6; PostGolgi yeast: 0.8

What do the screens show for `Cc1n[nH]c(C)c1Cc1ccc(C(=O)O)cc1`?
CYP2C19 activ: 1; CYP2C9 inhib: -6.2; CYP2C9 activ: 1.1; CYP2C19 inh: -4.4; PostGolgi ctrl: 12.2; PostGolgi yeast: 6.2

Results for CC(=O)C(Sc1ccc2nnc(-c3ccc(F)cc3)n2n1)C(C)=O ?
CYP2C19 activ: 0.9; CYP2C9 inhib: 69.6*; CYP2C9 activ: 0.3; CYP2C19 inh: 12.6; PostGolgi ctrl: 22.6; PostGolgi yeast: -2.4

What do the screens show for `CC(=O)c1cc2c(cc1NC(=O)CN1CCC(Cc3ccccc3)CC1)OCO2`?
CYP2C19 activ: 0.3; CYP2C9 inhib: 86.7*; CYP2C9 activ: 0.1; CYP2C19 inh: 71.3*; PostGolgi ctrl: 10.2; PostGolgi yeast: -3.7

How did Cc1cc(C(=O)N2CCc3ccccc32)n(-c2ccccc2)n1 do in these assays?
CYP2C19 activ: 0.2; CYP2C9 inhib: 67.8*; CYP2C9 activ: 0.3; CYP2C19 inh: 75.2*; PostGolgi ctrl: -4.3; PostGolgi yeast: -0.4

What do the screens show for `Cc1csc(=Nc2c(C)n(C)n(-c3ccccc3)c2=O)n1Cc1ccccc1`?
CYP2C19 activ: 0.2; CYP2C9 inhib: 42.3; CYP2C9 activ: 0.6; CYP2C19 inh: 82.0*; PostGolgi ctrl: 8.7; PostGolgi yeast: -2.9

How did CC(C)NC(=O)Cn1nnc(-c2cccc(NC(=O)c3ccccc3F)c2)n1 do in these assays?
CYP2C19 activ: 1.1; CYP2C9 inhib: 9.9; CYP2C9 activ: 0.9; CYP2C19 inh: -8.8; PostGolgi ctrl: -0.8; PostGolgi yeast: -2.3

Results for O=C(COc1ccc(S(=O)(=O)NC2CCCCC2)cc1)N1CCN(c2ccc(F)cc2)CC1 ?
CYP2C19 activ: 0.9; CYP2C9 inhib: 44.3; CYP2C9 activ: 0.6; CYP2C19 inh: 14.7; PostGolgi ctrl: 6.4; PostGolgi yeast: 18.0

Results for C=CCN=C1SC(C)C(=O)N1S(=O)(=O)c1ccccc1 (configuration not stated) ?
CYP2C19 activ: 0.3; CYP2C9 inhib: -36.4; CYP2C9 activ: 1.4; CYP2C19 inh: 73.3*; PostGolgi ctrl: 3.5; PostGolgi yeast: -6.6

How did O=C(NCc1ccco1)c1ccc(=O)oc1 do in these assays?
CYP2C19 activ: 1; CYP2C9 inhib: -13.0; CYP2C9 activ: 1.1; CYP2C19 inh: -3.2; PostGolgi ctrl: 15.2; PostGolgi yeast: 4.2

Results for ClC(=C\c1ccccc1)/C=N/N1CCN(c2ccccn2)CC1 ?
CYP2C19 activ: 1.1; CYP2C9 inhib: -4.7; CYP2C9 activ: 1; CYP2C19 inh: -7.4; PostGolgi ctrl: 29.2; PostGolgi yeast: -2.6

What do the screens show for `Cc1cc(C)nc(-n2nc(C)cc2Nc2ccccc2)n1`?
CYP2C19 activ: 0.9; CYP2C9 inhib: -1.2; CYP2C9 activ: 1; CYP2C19 inh: 9.5; PostGolgi ctrl: 13.8; PostGolgi yeast: 5.2

Results for CCC(C)Oc1cccc(C(=O)Nc2ccccc2N2CCOCC2)c1 (configuration not stated) ?
CYP2C19 activ: 0.3; CYP2C9 inhib: 73.1*; CYP2C9 activ: 0.3; CYP2C19 inh: 67.9*; PostGolgi ctrl: 24.6; PostGolgi yeast: 13.8

Results for CCCCCCOC1(c2ccccc2)OC(=O)c2ccccc21 (configuration not stated) ?
CYP2C19 activ: 0.4; CYP2C9 inhib: 61.8*; CYP2C9 activ: 0.4; CYP2C19 inh: 55.5*; PostGolgi ctrl: 3.7; PostGolgi yeast: -5.2

Results for Cc1ccnc(NS(=O)(=O)c2ccc(NC(=O)C3CCCCC3)cc2)n1 ?
CYP2C19 activ: 1.1; CYP2C9 inhib: -1.5; CYP2C9 activ: 1; CYP2C19 inh: -14.1; PostGolgi ctrl: -3.0; PostGolgi yeast: -0.6

What do the screens show for `O=C(NNc1cccc(Cl)n1)Nc1ccccc1Cl`?
CYP2C19 activ: 0.6; CYP2C9 inhib: 1.5; CYP2C9 activ: 1; CYP2C19 inh: 37.6; PostGolgi ctrl: 14.0; PostGolgi yeast: -7.2

What do the screens show for `c1ccc(-c2cc3c(-n4cccc4)ncnc3o2)cc1`?
CYP2C19 activ: 0.9; CYP2C9 inhib: 19.6; CYP2C9 activ: 0.8; CYP2C19 inh: 8.9; PostGolgi ctrl: -10.9; PostGolgi yeast: 8.9

What do the screens show for `Cc1ccc(-n2c(C)cc(C(=O)COC(=O)c3c(C)noc3C)c2C)cc1`?
CYP2C19 activ: 0.9; CYP2C9 inhib: 20.2; CYP2C9 activ: 0.8; CYP2C19 inh: 10.2; PostGolgi ctrl: 22.1; PostGolgi yeast: -3.0

What do the screens show for `CC1=C(C(=O)Nc2cc(C)ccn2)C(c2ccc(C)cc2)C2=C(CCCC2=O)N1` (configuration not stated)?
CYP2C19 activ: 0.8; CYP2C9 inhib: 24.3; CYP2C9 activ: 0.8; CYP2C19 inh: 18.6; PostGolgi ctrl: 13.9; PostGolgi yeast: -2.2

What do the screens show for `Cc1ccc(C2/C(=C(\O)c3ccc4c(c3)OCCO4)C(=O)C(=O)N2CCCN(C)C)o1` (configuration not stated)?
CYP2C19 activ: 1; CYP2C9 inhib: 3.2; CYP2C9 activ: 1; CYP2C19 inh: 4.1; PostGolgi ctrl: -5.2; PostGolgi yeast: -2.8

How did CCN(CC)S(=O)(=O)c1cccc(C(=O)N[C@H](C(=O)NCc2ccccc2F)C(C)C)c1 do in these assays?
CYP2C19 activ: 0.8; CYP2C9 inhib: 84.7*; CYP2C9 activ: 0.2; CYP2C19 inh: 20.3; PostGolgi ctrl: 4.3; PostGolgi yeast: -5.9

How did COc1cccc(C(=O)N2CCCc3ccccc32)c1 do in these assays?
CYP2C19 activ: 0.1; CYP2C9 inhib: 10.2; CYP2C9 activ: 0.9; CYP2C19 inh: 86.8*; PostGolgi ctrl: -4.5; PostGolgi yeast: -9.1

How did O=C(CSc1nccn1-c1ccc(F)cc1)NCc1ccc2c(c1)OCO2 do in these assays?
CYP2C19 activ: 0.1; CYP2C9 inhib: 80.5*; CYP2C9 activ: 0.2; CYP2C19 inh: 91.5*; PostGolgi ctrl: 10.9; PostGolgi yeast: -7.8

Results for Cc1ccc(S(=O)(=O)N/N=C/c2c(C)nn(-c3ccccc3)c2C)cc1 ?
CYP2C19 activ: 0.4; CYP2C9 inhib: 75.4*; CYP2C9 activ: 0.2; CYP2C19 inh: 56.3*; PostGolgi ctrl: 9.6; PostGolgi yeast: 0.2

Compound activity: PubChem, several laboratories
